This passage reports Percent Effect results from ChEMBL document CHEMBL3988442, “University of Dundee, Small-Polar-MMV Screening Library” (2021).

Structures are written as SMILES. For some of these results: Entries with a potency or affinity are not part of this list.

Common to all, as to design: scale not given: direction of the effect not stated beside the values
For test [1], the target named is Protein translocase subunit SecA (Escherichia coli (strain K12)) (UniProt P10408). The experiment in a line: Assay to Identify E. coli SecA ATPase Inhibitors. It is filed as functional. To be noted: 30 µM.
The target of test [2] is T1, Ubiquitin-activating enzyme e1, putative (Leishmania donovani (strain BPK282A1)) (UniProt E9BSI1).
T1 sequence (whole entry): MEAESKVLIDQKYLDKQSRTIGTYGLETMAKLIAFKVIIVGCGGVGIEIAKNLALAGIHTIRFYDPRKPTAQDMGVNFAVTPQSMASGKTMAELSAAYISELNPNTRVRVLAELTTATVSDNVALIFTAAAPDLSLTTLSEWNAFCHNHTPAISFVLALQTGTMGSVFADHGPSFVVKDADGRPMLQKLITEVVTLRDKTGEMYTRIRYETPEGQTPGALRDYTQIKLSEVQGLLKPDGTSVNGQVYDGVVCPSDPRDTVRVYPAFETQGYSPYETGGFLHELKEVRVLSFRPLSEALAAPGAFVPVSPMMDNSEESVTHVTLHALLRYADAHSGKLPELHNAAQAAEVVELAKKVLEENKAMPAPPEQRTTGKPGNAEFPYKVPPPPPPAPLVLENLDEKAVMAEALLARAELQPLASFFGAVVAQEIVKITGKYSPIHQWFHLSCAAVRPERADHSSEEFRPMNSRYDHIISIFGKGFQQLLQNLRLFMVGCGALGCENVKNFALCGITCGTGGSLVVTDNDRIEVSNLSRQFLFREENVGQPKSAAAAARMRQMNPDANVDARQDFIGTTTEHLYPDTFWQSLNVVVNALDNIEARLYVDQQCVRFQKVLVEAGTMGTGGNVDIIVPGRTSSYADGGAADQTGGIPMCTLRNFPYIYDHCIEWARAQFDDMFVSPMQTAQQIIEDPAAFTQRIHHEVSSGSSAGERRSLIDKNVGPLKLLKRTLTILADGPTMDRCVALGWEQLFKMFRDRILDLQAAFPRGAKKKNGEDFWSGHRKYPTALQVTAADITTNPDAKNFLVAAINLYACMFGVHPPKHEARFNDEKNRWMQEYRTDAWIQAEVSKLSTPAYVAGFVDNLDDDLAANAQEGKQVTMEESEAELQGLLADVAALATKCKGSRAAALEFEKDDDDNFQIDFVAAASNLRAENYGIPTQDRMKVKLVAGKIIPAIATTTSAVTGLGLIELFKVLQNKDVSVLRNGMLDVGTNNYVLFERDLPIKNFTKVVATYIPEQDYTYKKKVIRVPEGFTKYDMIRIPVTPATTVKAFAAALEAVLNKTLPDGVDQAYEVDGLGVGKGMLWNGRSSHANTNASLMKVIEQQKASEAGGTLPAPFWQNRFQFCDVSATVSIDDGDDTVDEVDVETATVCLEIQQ
The test is described as follows: Leishmania donovani Ubiquitin Activating Enzyme (LdE1). The format is functional. To be noted: 30 µM.

Test [3] addresses AMP-activated protein kinase, AMPK (Homo sapiens) (UniProt P54646+O43741+P54619+Q9UGJ0+Q9Y478+Q13131+Q9UGI9). The experiment in a line: AMP-dependent Kinase enzyme assay. An in vitro enzyme assay that detects ADP turnover that is directly proportional to AMPK activity. This uses naive AMPK that is activated during the assay with MK-8722. To be noted: 30 µM. The format is functional.

The target in test [4] is Sialic acid-binding Ig-like lectin 9 (Homo sapiens) (UniProt Q9Y336). The experiment in a line: Hs-Siglec9 ALPHAscreen SOP 20170721. To be noted: 10 µM.
For test [5], the system named is Trypanosoma cruzi. The test is described as follows: Trypanosoma cruzi phosphomannomutase and mannose-1-phosphate guanylyltransferase assay. The format is functional. As to conditions: 10 µM.
In test [6] the target is T2, Arginase-2, mitochondrial (Homo sapiens) (UniProt P78540).
T2 sequence (whole entry): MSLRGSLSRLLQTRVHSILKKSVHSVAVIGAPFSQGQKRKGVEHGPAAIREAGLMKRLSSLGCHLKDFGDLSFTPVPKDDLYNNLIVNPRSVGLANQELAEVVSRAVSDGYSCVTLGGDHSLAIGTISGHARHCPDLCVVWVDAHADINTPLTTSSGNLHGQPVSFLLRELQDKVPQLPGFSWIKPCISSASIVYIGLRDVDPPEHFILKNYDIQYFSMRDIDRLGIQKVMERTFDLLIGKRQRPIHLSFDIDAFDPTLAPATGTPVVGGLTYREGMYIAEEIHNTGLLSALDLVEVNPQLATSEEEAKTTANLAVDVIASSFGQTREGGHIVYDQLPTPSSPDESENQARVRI
The test is described as follows: in vitro enzyme assay to detect the production of urea directly proportional to the activity of Arginase II. Also: in the data most compounds retested in dose-response had high values. The format is functional. To be noted: 33.3 µM.

The target of test [7] is T3, Proteasome subunit beta (Trypanosoma cruzi) (UniProt O96673).
T3 sequence (whole entry): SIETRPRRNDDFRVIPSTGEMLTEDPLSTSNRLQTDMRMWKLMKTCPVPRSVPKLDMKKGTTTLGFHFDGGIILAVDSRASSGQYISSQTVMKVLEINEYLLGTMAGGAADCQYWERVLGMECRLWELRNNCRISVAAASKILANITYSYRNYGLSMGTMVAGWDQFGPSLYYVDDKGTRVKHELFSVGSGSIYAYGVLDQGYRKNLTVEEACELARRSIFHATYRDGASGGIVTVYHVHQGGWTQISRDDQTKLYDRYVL
The experiment in a line: Trypanosoma cruzi proteasome chymotrypsin-like activity (TcProtChymo) assay. Also: in the data most compounds retested in dose-response had high values. As to conditions: 9.37 µM. The format is functional.

The species entered for test [8] is Homo sapiens. The test is described as follows: To identify inhibition of the IFN signalling (Jak-Stat) pathway via expression of an eGFP reporter gene under the control of an IFN-stimulated response element (ISRE) containing MxA promoter. As to conditions: 30 µM. It is filed as functional.
Test [9] concerns the target T4, Tyrosyl-tRNA synthetase, putative (Trypanosoma cruzi (strain CL Brener)) (UniProt Q4DSP6).
T4 sequence (whole entry): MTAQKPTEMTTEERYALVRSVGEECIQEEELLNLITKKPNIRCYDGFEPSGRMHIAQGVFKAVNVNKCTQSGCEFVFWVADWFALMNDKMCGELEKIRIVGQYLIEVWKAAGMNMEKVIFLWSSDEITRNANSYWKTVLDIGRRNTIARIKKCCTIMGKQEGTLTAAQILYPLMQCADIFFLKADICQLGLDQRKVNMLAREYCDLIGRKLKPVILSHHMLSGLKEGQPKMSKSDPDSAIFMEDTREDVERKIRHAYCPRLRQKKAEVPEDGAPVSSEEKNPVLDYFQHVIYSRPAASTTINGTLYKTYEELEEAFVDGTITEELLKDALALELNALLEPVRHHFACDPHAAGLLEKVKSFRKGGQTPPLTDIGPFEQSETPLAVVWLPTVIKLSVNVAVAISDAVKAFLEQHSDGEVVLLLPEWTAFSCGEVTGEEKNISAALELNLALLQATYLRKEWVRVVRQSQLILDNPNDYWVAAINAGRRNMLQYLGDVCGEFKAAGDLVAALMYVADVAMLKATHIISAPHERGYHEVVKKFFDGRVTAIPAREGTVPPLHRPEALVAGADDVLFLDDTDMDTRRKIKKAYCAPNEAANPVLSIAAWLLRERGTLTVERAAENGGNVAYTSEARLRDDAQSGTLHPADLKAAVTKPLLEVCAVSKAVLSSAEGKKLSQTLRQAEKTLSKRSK
The test is described as follows: Trypanosoma cruzi tyrosyl tRNA synthetase (TcYRS) _High Tyrosine SOP. Also: in the data most compounds retested in dose-response had high values. It is filed as functional. As to conditions: 30 µM.

The target of test [10] is T4, Tyrosyl-tRNA synthetase, putative (Trypanosoma cruzi (strain CL Brener)). The test is described as follows: Trypanosoma cruzi tyrosyl tRNA synthetase (TcYRS) SOP. It is filed as functional. To be noted: 30 µM.
For test [11], the target named is Chromo domain-containing protein 1 (Saccharomyces cerevisiae (strain ATCC 204508 / S288c) (Baker's yeast)) (UniProt P32657). The test is described as follows: ScCHD-1 Enzyme Inhibition Assay. Also: in the data most compounds retested in dose-response had high values. It is filed as functional. As to conditions: 30 µM.
Sequence of Chromo domain-containing protein 1 (Saccharomyces cerevisiae (strain ATCC 204508 / S288c) (Baker's yeast)) (P32657 whole entry, the tested form may be a part): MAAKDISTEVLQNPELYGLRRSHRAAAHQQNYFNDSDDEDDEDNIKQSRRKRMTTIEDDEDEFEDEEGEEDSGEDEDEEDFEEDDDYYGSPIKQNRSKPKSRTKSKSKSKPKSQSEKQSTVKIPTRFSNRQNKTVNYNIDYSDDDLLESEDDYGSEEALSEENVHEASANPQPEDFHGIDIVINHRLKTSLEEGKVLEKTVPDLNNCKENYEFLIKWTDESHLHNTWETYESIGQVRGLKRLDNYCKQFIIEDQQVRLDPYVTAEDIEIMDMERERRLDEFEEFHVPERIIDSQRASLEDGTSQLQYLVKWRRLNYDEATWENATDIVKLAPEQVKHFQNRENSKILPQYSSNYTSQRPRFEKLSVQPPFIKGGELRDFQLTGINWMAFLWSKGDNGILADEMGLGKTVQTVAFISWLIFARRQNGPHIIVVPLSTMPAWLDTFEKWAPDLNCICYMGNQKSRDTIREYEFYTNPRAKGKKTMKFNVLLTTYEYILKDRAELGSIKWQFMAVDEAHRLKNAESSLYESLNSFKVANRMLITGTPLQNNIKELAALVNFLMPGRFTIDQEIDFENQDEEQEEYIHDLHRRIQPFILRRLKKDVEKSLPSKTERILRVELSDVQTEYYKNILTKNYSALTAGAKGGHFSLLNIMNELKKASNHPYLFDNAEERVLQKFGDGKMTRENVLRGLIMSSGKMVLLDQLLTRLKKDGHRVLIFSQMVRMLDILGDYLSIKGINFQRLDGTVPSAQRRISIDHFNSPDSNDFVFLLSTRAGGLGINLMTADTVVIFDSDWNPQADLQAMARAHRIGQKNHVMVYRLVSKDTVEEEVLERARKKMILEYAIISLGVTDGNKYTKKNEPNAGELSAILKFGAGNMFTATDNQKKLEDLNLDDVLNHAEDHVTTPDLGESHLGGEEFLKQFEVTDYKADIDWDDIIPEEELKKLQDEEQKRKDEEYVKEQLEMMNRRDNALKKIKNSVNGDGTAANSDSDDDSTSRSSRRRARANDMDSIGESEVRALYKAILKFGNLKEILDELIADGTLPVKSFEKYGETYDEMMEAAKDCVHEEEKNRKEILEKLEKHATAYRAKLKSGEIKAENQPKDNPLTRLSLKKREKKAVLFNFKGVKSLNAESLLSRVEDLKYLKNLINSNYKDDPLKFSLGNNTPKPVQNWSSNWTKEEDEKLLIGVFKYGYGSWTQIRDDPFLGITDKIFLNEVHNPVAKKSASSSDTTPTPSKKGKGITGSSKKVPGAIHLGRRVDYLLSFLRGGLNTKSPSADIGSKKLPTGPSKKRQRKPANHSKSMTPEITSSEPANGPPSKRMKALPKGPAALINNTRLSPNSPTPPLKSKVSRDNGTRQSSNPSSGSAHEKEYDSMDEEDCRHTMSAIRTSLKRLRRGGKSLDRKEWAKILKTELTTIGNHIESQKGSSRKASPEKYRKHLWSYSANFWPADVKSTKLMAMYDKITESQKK

Sequence of Sialic acid-binding Ig-like lectin 9 (Homo sapiens) (Q9Y336 whole entry): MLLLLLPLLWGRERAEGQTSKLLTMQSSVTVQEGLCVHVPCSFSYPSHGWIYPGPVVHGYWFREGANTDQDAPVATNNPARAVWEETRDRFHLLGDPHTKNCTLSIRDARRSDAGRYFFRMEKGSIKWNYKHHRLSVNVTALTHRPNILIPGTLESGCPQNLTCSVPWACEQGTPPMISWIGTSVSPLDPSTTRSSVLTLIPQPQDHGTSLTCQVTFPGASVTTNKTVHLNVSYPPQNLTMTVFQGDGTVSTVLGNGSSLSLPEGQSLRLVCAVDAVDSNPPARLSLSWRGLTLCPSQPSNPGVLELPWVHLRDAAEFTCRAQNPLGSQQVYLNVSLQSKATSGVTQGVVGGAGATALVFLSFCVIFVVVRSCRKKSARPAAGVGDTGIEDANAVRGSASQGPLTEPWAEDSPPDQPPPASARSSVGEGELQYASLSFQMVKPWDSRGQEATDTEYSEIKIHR
Sequence of Protein translocase subunit SecA (Escherichia coli (strain K12)) (P10408 whole entry): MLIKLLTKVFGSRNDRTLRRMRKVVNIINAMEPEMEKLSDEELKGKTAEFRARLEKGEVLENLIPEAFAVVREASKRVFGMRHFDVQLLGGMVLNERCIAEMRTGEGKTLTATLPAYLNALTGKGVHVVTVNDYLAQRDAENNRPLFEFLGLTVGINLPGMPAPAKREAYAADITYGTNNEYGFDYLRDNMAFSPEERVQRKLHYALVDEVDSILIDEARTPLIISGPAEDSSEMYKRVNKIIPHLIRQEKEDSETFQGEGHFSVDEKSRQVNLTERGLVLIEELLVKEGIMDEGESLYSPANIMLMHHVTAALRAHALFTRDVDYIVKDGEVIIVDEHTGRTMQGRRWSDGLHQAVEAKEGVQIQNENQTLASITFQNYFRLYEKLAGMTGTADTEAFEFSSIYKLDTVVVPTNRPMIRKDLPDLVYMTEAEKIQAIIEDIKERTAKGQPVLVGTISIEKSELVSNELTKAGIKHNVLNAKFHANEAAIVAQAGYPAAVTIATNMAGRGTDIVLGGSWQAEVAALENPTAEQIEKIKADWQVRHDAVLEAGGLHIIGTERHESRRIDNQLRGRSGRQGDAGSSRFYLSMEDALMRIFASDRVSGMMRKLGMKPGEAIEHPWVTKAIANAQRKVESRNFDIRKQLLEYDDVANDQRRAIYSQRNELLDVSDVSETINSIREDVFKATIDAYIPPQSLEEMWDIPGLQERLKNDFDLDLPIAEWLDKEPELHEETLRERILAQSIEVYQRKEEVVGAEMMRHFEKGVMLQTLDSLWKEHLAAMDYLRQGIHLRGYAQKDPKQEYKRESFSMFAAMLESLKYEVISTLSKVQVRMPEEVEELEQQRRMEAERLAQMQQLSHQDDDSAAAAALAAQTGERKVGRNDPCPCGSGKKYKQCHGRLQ

Take `O=C(c1ccncc1)N1CCC(O)(Cn2ccc3ccncc32)CC1`: the Percent Effect in test [1] is -2.15%; in [2], 6.76%; in [3], 7.19%; in test [4] it was -2.13%; in test [5] it was -3.75%; in test [6], 0.232%. The Percent Effect in [7] was 17.9%; in test [8], -0.964%; in [9] it was 4.3%; in [10], 9.09%; in test [11] it was -10.5%.

`CCS(=O)(=O)N1Cc2nccn2CC(Cn2nc(C)nc2C)C1` (stereo not drawn): the Percent Effect in test [1] was -2.08%; in [2], 13.5%; in test [3], -5.79%; in [4], 32.6%; in test [5] it was 4.2%; in test [6], 19.6%. Besides, the Percent Effect was 16.9% in test [7]; -17.4% in test [8]; 5.38% in [9]; 18.5% in test [10]; -4.54% in test [11].

On to `Cc1cn2nc(N3CCCN(Cc4noc(C)n4)CC3)sc2n1`, for which the Percent Effect in test [1] is -4%; in test [2], 11.4%; in test [3], 7.75%; in test [4], 2.12%; in [5], -2.97%; in test [6] it was 1.94%. For the same molecule, the Percent Effect in test [7] is 13.4%; in test [8], 0.85%; in test [9], 7.29%; in [10], 12.7%; in test [11], -14.4%.

As to `Cc1cnn(CC2CN(CCN3CCCC3=O)CCO2)c1` (stereo not drawn), the Percent Effect in test [1] is -6.18%; in [2], 5.41%; in test [3] it was -4.61%; in test [4] it was 8.1%; in test [5], 8.7%; in test [6], 0.744%. The Percent Effect in test [7] is 7.3%; in test [8], -3.36%; in test [9], -3.23%; in test [10], 11.1%; in test [11] it was -4.96%.

Turning to `CN(C)S(=O)(=O)c1ccc(OCCNCCn2cccn2)cc1`, the Percent Effect in test [1] was -6.54%; in [2], 1.27%; in test [3], 2.35%; in test [4], -1.53%; in test [5], -1.13%; in [6], 1.5%. In addition, the Percent Effect was 5.15% in test [7]; 11.8% in test [8]; -1.04% in test [9]; -12.7% in test [10]; -41.4% in test [11].

On to `c1ncn(Cc2cnc3n2CCN(Cc2ccsc2)CC3)n1`, for which the Percent Effect in [1] was -7.34%; in [2], 5.33%; in [3], 7.1%; in [4], 2.34%; in [5], -5.32%; in test [6], -2.1%. Further, the Percent Effect came out at 5.9% in [7]; 14.2% in test [8]; 2.13% in test [9]; 8.97% in test [10]; 2.03% in test [11].

On to `CC(C)n1ccnc1CN1CCCN(C(=O)COC2CCCC2)CC1`, for which the Percent Effect in test [1] was -2.6%; in [2] it was 3.8%; in test [3], 6.6%; in test [4], 4.27%; in [5], -1.74%; in test [6], -2.8%. The Percent Effect in [7] was 4.29%; in test [8] it was 2.51%; in test [9] it was -1.04%; in test [10], 2.53%; in [11], -6.72%.

Regarding `CC(NC(=O)N(C)Cc1ccsc1)c1ccc2c(c1)CCC(=O)N2` (stereo not drawn), the Percent Effect in [1] is -0.422%; in [2] it was 15.8%; in test [3] it was 5%; in test [4], 7.35%; in [5] it was 1.13%; in [6], -3.06%. Besides, the Percent Effect is 1.67% in [7]; 3.81% in test [8]; 1.47% in test [9]; 17.1% in test [10]; -3.52% in test [11].
